TRHR PAM – TRH receptor (human) allosteric enhancement. P34981. 0.66% of 360,000 active. enhancement, % at 2 µM. TRHR cells, fluo-8 calcium fluorescence, EC20 TRH enhancement; in the data active = enhancement above about 30%; note: 0% is about no effect
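TRHR-expressing cells loaded with fluo-8 calcium dye were read kinetically (ex 480/em 530) during compound addition, then stimulated with an EC20 of TRH (10 nM final). Enhancement of the Gq-mediated intracellular calcium response was scored.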
D1 ag – agonists of human D1 dopamine receptor. P21728. HEK293 T-REx D1 cells, calcium flux, agonist mode. activation, % at 2 µM. 1% of 360,000 active; note: 0% is about no effect
Target sequence (P21728 whole entry, looked up): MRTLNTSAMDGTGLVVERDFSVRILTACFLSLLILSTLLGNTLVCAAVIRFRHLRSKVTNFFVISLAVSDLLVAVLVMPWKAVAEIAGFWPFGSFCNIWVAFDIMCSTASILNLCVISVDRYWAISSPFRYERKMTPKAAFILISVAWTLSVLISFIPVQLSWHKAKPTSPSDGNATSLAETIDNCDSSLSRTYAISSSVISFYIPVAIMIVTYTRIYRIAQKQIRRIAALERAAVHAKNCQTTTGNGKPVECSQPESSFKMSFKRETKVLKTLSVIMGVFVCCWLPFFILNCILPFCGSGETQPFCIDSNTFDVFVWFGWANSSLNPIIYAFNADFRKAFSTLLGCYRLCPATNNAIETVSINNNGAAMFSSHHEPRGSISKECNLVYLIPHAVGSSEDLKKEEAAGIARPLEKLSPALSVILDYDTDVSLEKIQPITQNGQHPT
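Inducible HEK293 T-REx D1 cells, force-coupled to calcium signalling, were plated at 4000 cells/well with tetracycline and held overnight at 30 C. After no-wash calcium dye loading, compound-evoked calcium rise over 180 s flagged agonists.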
D1 potentiator – enhances dopamine response at the human D1 receptor. P21728. HEK293 TREx D1 cells, calcium flux, dopamine EC20 potentiation. potentiation, % at 10 µM. 0.036% of 360,000 active. AID 504651; in the data active = potentiation above about 30%; note: 0% is about no effect
LDHA inh – inhibitors of human lactate dehydrogenase A; P00338; purified LDHA, NADH/diaphorase-resazurin fluorescence; hits give low values; activity change, % (values are at about 110 or 230 µM); 0.15% of 480,000 active; in the data active = activity change below about -30%;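 note: plate controls were DMSO wells for no effect and wells without enzyme for full effect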
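Resorufin fluorescence (ex540/em590), read at 0 and 20 min after diaphorase/resazurin addition, reports the NADH left after a 5 min room-temperature reaction of 2 nM human LDH5 with 0.06 mM NADH and 0.2 mM pyruvate.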
D1 antag – human D1 dopamine receptor antagonism | 3.2% of 360,000 active | HEK293 TREx D1 cells, calcium flux, dopamine EC80; hits give low values | activity change, negative = inhibition, % at 10 µM | AID 504652 | P21728; in the data active = activity change below about -30%; note: % is set by controls: 0 for no effect and ±100 for the full control effect
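After overnight tetracycline induction at 30 C, force-coupled D1 HEK293 cells took up a no-wash calcium dye at room temperature. Compounds were added and monitored 180 s, and the response to EC80 dopamine was then recorded.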
TRHR agonist – activates the human TRH receptor; P34981; TRHR cells, calcium flux fluo-8, FDSS agonist mode; activation, % at 2 µM; 0.18% of 360,000 active; AID 493084; note: 0% is about no effect
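Agonist-mode FDSS calcium read (Ex 480/Em 530, 1 s cycles) in 1536-well TRHR cells with fluo-8 dye, after 10-cycle baseline and 23 nL compound addition; TRH at EC20 (10 nM final) added afterwards for the enhancer phase.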
Starred values were filed as active, the others as inactive; · = not tested or not shown. Rows were chosen to be rich in hits. Some 3.6% of all compounds tested hit in one or more screens of this group. Cut-off read from the data, not from the text of the source, unless noted: active = activation above about 30%; inactive = the rest.

SMILES	TRHR PAM	D1 ag	D1 potentiator	LDHA inh	D1 antag	TRHR agonist
CCCC(=O)N(c1ccc2oc3c(c2c1)CCCC3)S(=O)(=O)c1cc(C)ccc1C	-1.6	1.5	-2.9	1.9	-45.9*	0.6
CN(c1ccccc1)c1ccc(/C=C/[N+](=O)[O-])cc1	3.1	139.7*	-13.6	-0.7	-52.3*	-1.6
CCOc1ccc(C2=NNC(c3cccs3)=Nc3ccc(OC)cc32)cc1	0.2	1.4	-5.5	-2.1	-38.0*	0.5
CC(=O)N/N=C(\C)c1ccccc1	·	·	·	2.9	·	·
Cn1nc(CC(=O)OCC(=O)NC2CC2)c2ccccc2c1=O	·	·	·	15.0	·	·
CCC(=O)NC(=S)Nc1ccc(NC(=O)c2ccccc2[N+](=O)[O-])cc1	-2.0	-0.2	-11.3	-4.5	-8.8	0.2
CC(OC(=O)c1cc(C2CC2)nn1-c1ccccc1)C(=O)Nc1ccc(N(C)C)cc1 (stereo unspecified)	·	·	·	0.6	·	·
CSc1ccc(S(=O)(=O)NCC(=O)OCC(=O)N2CCC(C)CC2)cc1[N+](=O)[O-]	-0.1	1.3	-2.5	-1.2	-31.4*	-0.2
CC(C)N(C(=O)CSc1ncnc2sc(-c3ccccc3)cc12)C(C)C	-20.3	0.0	-0.7	0.8	·	-0.8
COc1ccc(NC(=O)CCS(=O)(=O)c2ccc3nc(C)sc3c2)cc1OC	-5.4	1.5	-1.7	4.7	-13.1	-0.1
C=C[C@@H]1c2cc(C)ccc2N(S(=O)(=O)c2ccc(C)cc2)[C@H](c2ccccc2C(F)(F)F)C1(C#N)C#N	-6.2	1.3	-2.9	-3.7	-35.2*	0.7
Oc1ccc(C23CCCC2C2(CCCC2)c2ccc(O)cc2O3)c(O)c1 (stereo unspecified)	5.2	152.4*	·	-2.3	-8.5	0.2
Fc1ccc(-[n+]2nc(Nc3ccccc3)sc2-c2c(Cl)cccc2Cl)cc1	-8.7	49.3*	-5.2	0.3	-26.8	3.1
COc1ccc(CCNC(=O)CC(=O)NCCc2ccc(OC)cc2)cc1	-2.8	4.5	-11.2	-5.5	-1.4	-0.4
COc1ccc(C(=O)/C(C#N)=C\c2cccc(Cl)c2Cl)cc1	·	·	·	10.9	·	·
CCOC(=O)c1cnc2c(Cl)c(Cl)ccc2c1NCCO	·	·	·	7.8	·	·
Cc1cc(C)nc(NS(=O)(=O)c2ccc(NC(=O)COc3ccc(Cl)cc3C)cc2)n1	13.0	-0.7	-1.6	-0.7	-48.6*	-0.2
CC(=O)NC(Cc1c[nH]c2ccccc12)C(=O)N1CCN(S(=O)(=O)c2ccc(F)cc2)CC1 (stereo unspecified)	·	·	·	13.8	·	·
CCCC1(c2ccccc2)NC(=O)N(CC(=O)c2[nH]c(C)c(C(=O)OCC)c2C)C1=O (stereo unspecified)	5.0	39.3*	3.7	-2.3	42.3	-1.3
Cc1ccc(C)c(Cn2c3ccccc3c3cnn(CC(=O)NCCN4CCOCC4)c(=O)c32)c1	7.7	1.9	-6.6	-0.5	27.3	0.1
CCOC(=O)c1cc(-c2cc(OC)c(OC)c(OC)c2)nc2ccccc12	·	·	·	-10.0	·	·
COC(=O)C1=C(C)N(C)C(=O)/C1=C\c1ccco1	0.3	0.5	-2.4	-2.1	-3.3	-0.2
COc1ccc(C(=O)N/C(=C\c2ccc([N+](=O)[O-])cc2)C(=O)NC(CCSC)C(=O)O)cc1 (stereo unspecified)	-7.9	110.6*	0.2	2.0	-33.1*	22.3
O=C(COC(=O)COc1cccc(F)c1)NCCC1=CCCCC1	17.4	-0.2	-4.1	-4.5	-31.7*	0.6
CC(C)CCNC(=O)C1(NC(=O)NCc2ccccc2)CCCC1	·	·	·	1.5	·	·
SMILES	TRHR PAM	D1 ag	D1 potentiator	LDHA inh	D1 antag	TRHR agonist
CC1CN(C(=O)c2cc(-c3ccco3)[nH]n2)CCO1 (stereo unspecified)	·	·	·	11.4	·	·
COc1cccc(-c2nc(SCC(=O)NCC3CCCO3)c(-c3ccc(C)cc3)[nH]2)c1 (stereo unspecified)	0.5	-1.3	-1.0	-3.7	11.6	2.0
Cc1ncsc1C(=O)NCc1cccs1	·	·	·	-7.3	·	·
O=c1oc2c(F)cc(F)cc2cc1S(=O)(=O)c1ccc(F)cc1	7.3	69.2*	-1.2	3.8	6.0	-0.9
CC(Oc1ccc(-c2ccccc2)cc1)C(=O)N/N=C/c1cccnc1 (stereo unspecified)	-3.1	9.0	-7.7	-6.0	-35.8*	0.3
CN(C)Cc1c(O)ccc2cc(-c3nc4ccccc4n3C)c(=O)oc12	40.0*	21.6	-3.0	-1.2	2.8	23.1
Cc1cccc(NC(=O)C2(c3ccccc3)CC2(Cl)Cl)c1 (stereo unspecified)	6.9	24.9	-15.7	5.8	-63.8*	-0.5
CC(=O)c1cccc(NC(=O)c2cc(C(C)C)on2)c1	1.9	3.4	0.5	3.5	-36.1*	0.1
CCOc1ccc(CCNC(=S)NC(=O)c2ccc(F)cc2Cl)cc1OCC	·	·	·	-2.3	·	·
CCOC(=O)Cn1c(=O)n(C2CCCCC2)c2nc(-c3ccc(C(C)C)cc3)nc(C(N)=O)c21	-4.4	-0.5	0.1	-1.5	-51.3*	0.1
CCc1ccc(OCC(=O)Nc2ccc3c(c2)c2ccccc2n3CC)c(Br)c1	34.0*	-0.1	-3.0	1.2	-1.7	-0.1
Cc1cc(CNC(=O)c2cccc([N+](=O)[O-])c2C)c2ccccc2n1	4.0	26.5	-7.5	-5.5	-45.7*	0.3
CCn1c(C(=O)NC(C)c2ccc3c(c2)OCCO3)cc2sccc21 (stereo unspecified)	0.9	5.8	-1.4	0.2	-31.6*	-0.5
CCN(CC)CCn1c(=O)n(-c2ccc(Cl)cc2)c(=O)c2c3c(sc21)CN(C)CC3	0.6	8.0	-6.2	7.6	-1.9	4.8
CCCn1c(=O)c2ccccc2n2c(SC(C)C(N)=O)nnc12 (stereo unspecified)	-1.3	-0.6	1.2	-8.3	14.6	0.3
Cc1ccc(NC(=O)Cn2ccc3sccc3c2=O)c(C)c1	·	·	·	-3.1	·	·
O=C(NCc1ccccc1)C1=C[C@H](c2ccc(Br)cc2)C[C@H](OCc2ccc(CO)cc2)O1	-6.0	32.4*	-2.8	0.6	1.8	-0.6
Cc1ccc(Oc2ccc(NC(=O)C3=CC=CN4CCS(=O)(=O)N=C34)cc2)cc1	-9.1	31.9*	-9.3	1.9	2.2	0.4
CCOc1ccccc1C(=O)NCC(=O)N(C)Cc1ccccc1C	-6.5	6.2	-4.3	-8.3	-43.3*	0.2
Cc1ccsc1C(=O)N1CC=C(c2ccccc2)CC1	1.2	12.2	4.6	0.2	-30.7*	-0.3
CC1=C(C)CC(C(=O)NCc2ccccn2)C(C(=O)O)C1 (stereo unspecified)	2.8	3.4	-4.5	1.6	-91.4*	0.9
CCCOC(=O)C(C)Oc1ccc2c(=O)c(Oc3ccc(CC)cc3)coc2c1 (stereo unspecified)	·	·	·	-12.5	·	·
Cc1ccccc1NC(=O)C1CCN(S(=O)(=O)c2c(C)noc2/C=C/c2ccco2)CC1	-8.1	0.3	5.1	-3.1	-32.9*	0.2
Cc1occc1C(=O)Nc1cccc(C(=O)NCc2ccccc2)c1	1.2	6.0	-15.8	-6.9	-39.6*	0.0
